# Activity calls are given as the source filed them. How the source made its calls: active means hit-call score of the fitted dose curve at least 0.9, where 1 is the maximum; inactive means score below 0.9.
# Legend:
# Conditions in all cases: mRNA level, 48 h; actives raise or lower the signal
# [1] = read-out: adenosine kinase (ADK) gene, ADK (gene 132); assay: LTEA_HepaRG_ADK: Life Technologies and Expression Analysis (LTEA) Assay for adenosine kinase (ADK) gene using HepaRG (AID 2283471)
# In short: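 Following 48 h exposure of HepaRG cells in 0.5% DMSO (top concentration 100 uM, duplicate wells), ADK mRNA induction or suppression was measured by qRT-PCR, normalised to ACTB/GAPDH/POLR2A, and fitted bidirectionally relative to vehicle.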
# [2] = read-out: Alpha-fetoprotein (AFP) gene, AFP (gene 174); assay: LTEA_HepaRG_AFP: Life Technologies and Expression Analysis (LTEA) Assay for Alpha-fetoprotein (AFP) gene using HepaRG (AID 2283472)
# In short: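 After a 48 h plating period, cells are moved to serum-free induction medium and dosed in duplicate (100 uM maximum, half-log dilutions, 0.5% DMSO) for another 48 h. Total RNA goes to TaqMan qRT-PCR; AFP signal is housekeeping-normalized.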
# BCL2L11 (gene 10018) = assay: LTEA_HepaRG_BCL2L11: Life Technologies and Expression Analysis (LTEA) Assay for Bcl-2 (BCL2L11) gene using HepaRG (AID 2283473)
# In short: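 Differentiated human HepaRG cells were exposed 48 h in serum-free induction medium to eight half-log concentrations up to 100 uM in 0.5% DMSO, in duplicate. BCL2L11 mRNA was quantified by TaqMan qRT-PCR, normalized to ACTB, GAPDH and POLR2A; induction or repression fitted versus DMSO.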
# [3] = read-out: Apolipoprotein A-V (APOA5) gene, APOA5 (gene 116519); assay: LTEA_HepaRG_APOA5: Life Technologies and Expression Analysis (LTEA) Assay for Apolipoprotein A-V (APOA5) gene using HepaRG (AID 2283474)
# In short: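 Differentiated HepaRG cells in serum-free induction medium, exposed 48 h in duplicate to eight half-log concentrations topping at 100 uM (0.5% DMSO). APOA5 mRNA by Fluidigm TaqMan qRT-PCR, normalized to ACTB, GAPDH and POLR2A; bidirectional fit versus DMSO.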
# [4] = read-out: Apoptosis regulator Bcl-2 (Homo sapiens) (UniProt P10415); assay: LTEA_HepaRG_BCL2: Life Technologies and Expression Analysis (LTEA) Assay for Bcl-2 gene using HepaRG (AID 2283475)
# In short: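 Expression change of BCL2 mRNA in HepaRG after 48 h dosing, quantified by TaqMan qRT-PCR against three endogenous controls. Concentration-response used eight points up to 100 uM, vehicle 0.5% DMSO.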
# [5] = read-out: Bcl-2 (BID) gene, BID (gene 637); assay: LTEA_HepaRG_BID: Life Technologies and Expression Analysis (LTEA) Assay for Bcl-2 (BID) gene using HepaRG (AID 2283476)
# In short: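 Gain or loss of BID expression is fitted relative to 0.5% DMSO vehicle. Human HepaRG liver cells received a 48 h chemical exposure over an eight-point concentration range.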
# Caspase-3 (Homo sapiens) = Caspase-3 (Homo sapiens) (UniProt P42574); assay: LTEA_HepaRG_CASP3: Life Technologies and Expression Analysis (LTEA) Assay for cysteine-aspartic acid protease (CASP3) using HepaRG (AID 2283477)
# Sequence of Caspase-3 (Homo sapiens) (P42574 whole entry, looked up): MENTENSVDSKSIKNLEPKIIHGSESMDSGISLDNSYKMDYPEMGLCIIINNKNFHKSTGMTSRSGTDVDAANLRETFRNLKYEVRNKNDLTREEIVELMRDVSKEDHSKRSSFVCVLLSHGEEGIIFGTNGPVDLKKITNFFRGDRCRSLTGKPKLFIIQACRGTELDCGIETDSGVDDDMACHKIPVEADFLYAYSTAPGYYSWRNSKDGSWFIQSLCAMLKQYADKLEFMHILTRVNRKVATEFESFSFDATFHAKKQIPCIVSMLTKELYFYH
# In short: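 Differentiated HepaRG cells, plated 48 h, were treated in duplicate in serum-free induction medium for 48 h with eight half-log concentrations up to 100 uM in 0.5% DMSO. CASP3 mRNA measured by qRT-PCR, normalized to ACTB, GAPDH, POLR2A.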
# [6] = read-out: Cytochrome P450 (CYP24A1), CYP24A1 (gene 1591); assay: LTEA_HepaRG_CYP24A1: Life Technologies and Expression Analysis (LTEA) Assay for Cytochrome P450 (CYP24A1) using HepaRG (AID 2283478)
# In short: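 HepaRG cells plated 48 h, then exposed in duplicate in serum-free induction medium for 48 h to 8-point half-log series from 100 uM in 0.5% DMSO. CYP24A1 mRNA by Fluidigm qRT-PCR, normalized to ACTB, GAPDH, POLR2A; bidirectional fit versus DMSO.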
# [7] = read-out: Cytochrome P450 (CYP1A2), CYP1A2 (gene 1544); assay: LTEA_HepaRG_CYP1A2: Life Technologies and Expression Analysis (LTEA) Assay for Cytochrome P450 (CYP1A2) using HepaRG (AID 2283479)
# In short: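 Differentiated human HepaRG cells in serum-free induction medium exposed 48 hours in duplicate to 8 half-log concentrations from 100 uM, 0.5% DMSO. CYP1A2 mRNA quantified by qRT-PCR, normalized to ACTB, GAPDH and POLR2A; bidirectional fitting versus DMSO.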
# [8] = read-out: cysteine-aspartic acid protease (CASP8), CASP8 (gene 841); assay: LTEA_HepaRG_CASP8: Life Technologies and Expression Analysis (LTEA) Assay for cysteine-aspartic acid protease (CASP8) using HepaRG (AID 2283480)
# In short: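 Differentiated human HepaRG cells, plated 48 h then switched to serum-free induction medium, were exposed in duplicate for 48 h to 8 half-log concentrations up to 100 uM in 0.5% DMSO. CASP8 mRNA was quantified by qRT-PCR, normalized to ACTB/GAPDH/POLR2A.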
# [9] = read-out: Cytochrome P450 (CYP2B6), CYP2B6 (gene 1555); assay: LTEA_HepaRG_CYP2B6: Life Technologies and Expression Analysis (LTEA) Assay for Cytochrome P450 (CYP2B6) using HepaRG (AID 2283481)
# In short: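 Differentiated human HepaRG cells in serum-free induction medium, dosed in duplicate for 48 h over 8 half-log concentrations topping at 100 uM (0.5% DMSO). CYP2B6 mRNA measured by TaqMan qRT-PCR, normalized to ACTB, GAPDH, POLR2A; bidirectional fit versus DMSO.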
# [10] = read-out: Cytochrome P450 2C19 (Homo sapiens) (UniProt P33261); assay: LTEA_HepaRG_CYP2C19: Life Technologies and Expression Analysis (LTEA) Assay for CYP2C19 using HepaRG (AID 2283482)
# In short: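 Differentiated HepaRG cells in serum-free induction medium exposed 48 h in duplicate, 8 concentrations from 100 uM by half-log steps in 0.5% DMSO. CYP2C19 mRNA measured by TaqMan qRT-PCR, normalized to ACTB, GAPDH, POLR2A. Bidirectional fit versus DMSO.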
# CYP2C8 (gene 1558) = assay: LTEA_HepaRG_CYP2C8: Life Technologies and Expression Analysis (LTEA) Assay for CYP2C8 using HepaRG (AID 2283483)
# In short: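 Differentiated human HepaRG cells were exposed for 48 h in serum-free induction medium to eight half-log concentrations up to 100 uM in 0.5% DMSO, in duplicate. CYP2C8 mRNA was measured by TaqMan qRT-PCR, normalized to ACTB, GAPDH and POLR2A, and fitted bidirectionally against DMSO.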
# CYP2C9 (gene 1559) = assay: LTEA_HepaRG_CYP2C9: Life Technologies and Expression Analysis (LTEA) Assay for CYP2C9 using HepaRG (AID 2283484)
# In short: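 Differentiated human HepaRG cells were exposed 48 h in serum-free induction medium to eight half-log concentrations up to 100 uM in 0.5% DMSO. CYP2C9 mRNA was measured by qRT-PCR, normalized to ACTB, GAPDH and POLR2A, and fitted bidirectionally against DMSO.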
# CYP2E1 (gene 1571) = assay: LTEA_HepaRG_CYP2E1: Life Technologies and Expression Analysis (LTEA) Assay for CYP2E1 using HepaRG (AID 2283485)
# In short: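 Differentiated HepaRG cells were treated in duplicate for 48 h with chemicals in 0.5% DMSO, from 100 uM downward in half-log dilutions. RNA was then analysed by qRT-PCR for CYP2E1 induction or loss.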
# CYP4A11 (gene 1579) = assay: LTEA_HepaRG_CYP4A11: Life Technologies and Expression Analysis (LTEA) Assay for CYP4A11 using HepaRG (AID 2283486)
# In short: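 Differentiated HepaRG cells, 48 h after plating, exposed in duplicate for 48 h to 8 half-log concentrations up to 100 uM in 0.5% DMSO in serum-free induction medium. CYP4A11 mRNA measured by TaqMan qRT-PCR, normalized to ACTB, GAPDH and POLR2A.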
# [11] = read-out: Cytochrome P450 3A4 (Homo sapiens) (UniProt P08684); assay: LTEA_HepaRG_CYP3A4: Life Technologies and Expression Analysis (LTEA) Assay for CYP3A4 using HepaRG (AID 2283487)
# In short: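 In a human hepatic line (HepaRG), duplicate wells were treated 48 h with up to 100 uM chemical in half-log dilutions. Endpoint: CYP3A4 mRNA induction or loss relative to 0.5% DMSO vehicle, by qRT-PCR.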
# [12] = read-out: DNA damage-inducible transcript 3 (DDIT3), DDIT3 (gene 1649); assay: LTEA_HepaRG_DDIT3: Life Technologies and Expression Analysis (LTEA) Assay for DNA damage-inducible transcript 3 (DDIT3) using HepaRG (AID 2283488)
# In short: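 Changes in DDIT3 transcript, in either direction relative to 0.5% DMSO vehicle, were quantified by TaqMan qRT-PCR after 48 h chemical exposure of HepaRG cells at 8 concentrations, maximum 100 uM.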
# [13] = read-out: Pro-epidermal growth factor (Homo sapiens) (UniProt P01133); assay: LTEA_HepaRG_EGF: Life Technologies and Expression Analysis (LTEA) Assay for Epidermal growth factor (EGF) using HepaRG (AID 2283489)
# In short: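 HepaRG cells (~100,000/well, 48 h pre-culture) exposed in duplicate for 48 h in serum-free induction medium to 8 half-log concentrations up to 100 uM in 0.5% DMSO. EGF mRNA by qRT-PCR, normalized to ACTB/GAPDH/POLR2A; bidirectional fit versus DMSO.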
# [14] = read-out: Early growth response protein 1 (EGR1) transcription factor, EGR1 (gene 1958); assay: LTEA_HepaRG_EGR1: Life Technologies and Expression Analysis (LTEA) Assay for Early growth response protein 1 (EGR1) transcription factor using HepaRG (AID 2283490)
# In short: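 Differentiated human HepaRG cells in serum-free induction medium were exposed in duplicate for 48 h to eight concentrations (top 100 uM, half-log steps) in 0.5% DMSO. EGR1 mRNA was quantified by qRT-PCR, normalized to ACTB, GAPDH and POLR2A, and fitted bidirectionally versus DMSO.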
# Sequence of Cytochrome P450 2C19 (Homo sapiens) (P33261 whole entry, looked up): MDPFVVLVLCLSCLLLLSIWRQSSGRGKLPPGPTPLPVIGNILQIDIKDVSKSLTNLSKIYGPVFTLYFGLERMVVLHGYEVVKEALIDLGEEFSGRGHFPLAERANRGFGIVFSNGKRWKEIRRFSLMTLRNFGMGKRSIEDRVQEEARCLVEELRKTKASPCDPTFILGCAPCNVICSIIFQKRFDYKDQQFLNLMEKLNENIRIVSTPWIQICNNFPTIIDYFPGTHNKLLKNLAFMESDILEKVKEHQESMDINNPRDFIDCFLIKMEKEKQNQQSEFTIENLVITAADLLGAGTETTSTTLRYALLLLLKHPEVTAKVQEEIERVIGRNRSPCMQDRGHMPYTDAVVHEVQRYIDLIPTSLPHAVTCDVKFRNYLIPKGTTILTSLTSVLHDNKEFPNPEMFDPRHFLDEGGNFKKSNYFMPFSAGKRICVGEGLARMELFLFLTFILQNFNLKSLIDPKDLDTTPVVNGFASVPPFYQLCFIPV
# Sequence of Apoptosis regulator Bcl-2 (Homo sapiens) (P10415 whole entry, looked up): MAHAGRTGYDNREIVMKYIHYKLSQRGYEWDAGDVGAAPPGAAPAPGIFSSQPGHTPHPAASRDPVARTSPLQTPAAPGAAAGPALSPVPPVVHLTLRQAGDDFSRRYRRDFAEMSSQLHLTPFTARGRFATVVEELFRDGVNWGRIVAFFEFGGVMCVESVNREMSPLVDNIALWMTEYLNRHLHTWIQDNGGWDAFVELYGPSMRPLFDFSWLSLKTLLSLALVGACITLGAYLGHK
# Sequence of Cytochrome P450 3A4 (Homo sapiens) (P08684 whole entry, looked up): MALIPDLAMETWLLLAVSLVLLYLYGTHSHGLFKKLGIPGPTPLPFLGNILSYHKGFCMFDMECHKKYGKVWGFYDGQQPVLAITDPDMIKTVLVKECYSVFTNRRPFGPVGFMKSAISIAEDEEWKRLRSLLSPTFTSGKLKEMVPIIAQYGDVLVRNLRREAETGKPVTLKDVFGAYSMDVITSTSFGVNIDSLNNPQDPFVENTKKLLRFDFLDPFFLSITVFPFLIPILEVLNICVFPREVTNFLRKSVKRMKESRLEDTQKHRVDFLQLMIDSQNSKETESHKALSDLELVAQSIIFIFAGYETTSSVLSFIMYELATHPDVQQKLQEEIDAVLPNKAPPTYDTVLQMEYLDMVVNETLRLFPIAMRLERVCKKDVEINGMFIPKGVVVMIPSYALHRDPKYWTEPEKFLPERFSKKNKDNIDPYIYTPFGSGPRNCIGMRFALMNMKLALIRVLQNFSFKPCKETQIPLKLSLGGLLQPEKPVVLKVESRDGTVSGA
smiles,measurement,setting,value
O=C1C2CC=CCC2C(=O)N1SC(Cl)(Cl)Cl (stereo not given),outcome,[1],inactive
same,outcome,[2],inactive
same,outcome,BCL2L11 (gene 10018),inactive
same,outcome,[3],inactive
same,outcome,[4],inactive
same,outcome,[5],inactive
same,outcome,Caspase-3 (Homo sapiens),inactive
same,outcome,[6],inactive
same,outcome,[7],inactive
same,outcome,[8],inactive
same,outcome,[9],inactive
same,outcome,[10],inactive
same,outcome,CYP2C8 (gene 1558),inactive
same,outcome,CYP2C9 (gene 1559),inactive
same,outcome,CYP2E1 (gene 1571),inactive
same,outcome,CYP4A11 (gene 1579),inactive
same,outcome,[11],inactive
same,outcome,[12],inactive
same,outcome,[13],inactive
same,outcome,[14],inactive
CCNP(=S)(OC)O/C(C)=C/C(=O)OC(C)C (stereo not given),outcome,[1],inactive
same,outcome,[2],inactive
same,outcome,BCL2L11 (gene 10018),inactive
same,outcome,[3],inactive
same,outcome,[4],inactive
same,outcome,[5],inactive
same,outcome,Caspase-3 (Homo sapiens),inactive
same,outcome,[6],inactive
same,AC50,[7],18 µM (active)
same,outcome,[8],inactive
same,AC50,[9],5.19 µM (active)
same,AC50,[10],8.66 µM (active)
same,AC50,CYP2C8 (gene 1558),12.9 µM (active)
same,outcome,CYP2C9 (gene 1559),inactive
same,AC50,CYP2E1 (gene 1571),34.8 µM (active)
same,AC50,CYP4A11 (gene 1579),68.4 µM (active)
same,AC50,[11],8.97 µM (active)
same,outcome,[12],inactive
same,outcome,[13],inactive
same,outcome,[14],inactive
CCCC(=NOCC)C1=C(O)CC(CC(C)SCC)CC1=O (stereo not given),outcome,[1],inactive
same,outcome,[2],inactive
same,outcome,BCL2L11 (gene 10018),inactive
same,outcome,[3],inactive
same,outcome,[4],inactive
same,outcome,[5],inactive
same,outcome,Caspase-3 (Homo sapiens),inactive
same,outcome,[6],inactive
same,outcome,[7],inactive
same,outcome,[8],inactive
same,AC50,[9],46.2 µM (active)
same,AC50,[10],29.6 µM (active)
same,outcome,CYP2C8 (gene 1558),inactive
same,outcome,CYP2C9 (gene 1559),inactive
same,AC50,CYP2E1 (gene 1571),50.2 µM (active)
same,outcome,CYP4A11 (gene 1579),inactive
same,AC50,[11],28.4 µM (active)
same,outcome,[12],inactive
same,outcome,[13],inactive
same,outcome,[14],inactive

# Source: PubChem BioAssay (EPA / NIEHS)
